Test results as given in PubChem BioAssay AID504467 (National Center for Advancing Translational Sciences (NCATS), 2011).
Hit rate of the full screen: of about 330,000 compounds, about 7,700 (2.3%) were called active. Entries that show only a call come without a potency. Another 26% or so got no clear call; they are omitted. This is one part of a sample in which actives are shown more often than they occur. Calls come from the whole dose curve; as a rule, active = well fitted inhibition curve with a large enough effect; inconclusive = small, poorly fitted or top-dose-only effect, or effect the other way; inactive = flat fitted curve, though single readings scatter.

Assay: qHTS screen for small molecules that inhibit ELG1-dependent DNA repair in human embryonic kidney (HEK293T) cells expressing luciferase-tagged ELG1; note: nearly all actives have a fitted effect of over 55% in size
Details: HEK293T ELG1-luciferase reporter, luminescence, 16 h, DNA damage induced by 5-fluorouridine; series mostly up to 46.1 µM
How it was run: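 Cells (2,000 per well) received 5-fluorouridine plus test compound or DMSO and were incubated 16 hr at 37 °C, 5% CO2. Luciferase activity was read by luminescence 30 min after ONE-Glo addition; signal suppression marked inhibition of damage-induced ELG1 function.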
Potency is the fitted concentration of half-maximal effect.

SMILES	Potency
Cc1nc2ccccc2c(-c2ccccc2)c1C(=O)c1ccccc1	inactive
CC(Cc1ccccc1)C(=O)N(C)Cc1ccccc1 (stereo not given)	inactive
O=C1C=C(c2cccc(Cl)c2)C[C@@H](c2ccc(F)cc2)C1	inactive
O=C(Nc1cccc(Cl)c1)C1CCCN(c2cnccn2)C1 (stereo not given)	inactive
COc1cccc(N(CC(=O)NC2CCCC2)C(=O)Cn2nnc(-c3ccc(C)o3)n2)c1	inactive
CCCS(=O)(=O)N1CCCC(C(=O)N2CCN(c3ccccc3)CC2)C1 (stereo not given)	inactive
CCN(C(=O)COC(=O)/C=C/c1nc2ccccc2s1)C1CCS(=O)(=O)C1 (stereo not given)	9.2 µM (active)
CN1CCN(Cc2nc3c(c(=O)n(C)c(=O)n3C)n2Cc2cccc3ccccc23)CC1	inactive
COc1cccc(NC(=S)N(CCc2c(C)[nH]c3ccccc23)Cc2ccco2)c1	20.6 µM (active)
COc1ccc(Cc2nnc(SCC(=O)N(c3ccccc3)C(C)C)n(N)c2=O)cc1	inactive
COc1ccccc1NC(=O)C1CCCN(c2cc(C)nc3ncnn23)C1 (stereo not given)	inactive
C#CCOc1ccccc1/C=C1/C(=O)ON=C1C	inactive
CCCCN1C(=O)C(C)=C(C)C1OCCc1ccc(OC)c(OC)c1 (stereo not given)	inactive
COc1ccccc1CNC(=O)C1CCN(c2nc3ccccc3o2)CC1	inactive
Cc1onc(-c2c(F)cccc2Cl)c1C(=O)OCC(=O)N1C(C)CCCC1C (stereo not given)	inactive
Cc1[nH]c2ccccc2c1CCN(Cc1cccs1)C(=S)NC(C)(C)C	inactive
COc1ccc(-c2c(C)cc3oc(=O)cc(-c4ccccc4)c3c2C)cc1F	inactive
Cc1ccc(Oc2ccc(N)cc2)cc1	inactive
Cc1cccc(-c2nc(Nc3ccc(O)cc3)c3ccccc3n2)c1	20.6 µM (active)
CCOc1ccc(NC(=O)CN(C)C(=O)COc2cccc(CC)c2)cc1OCC	inactive
Cn1cc(C(=O)c2ccc(Cl)cc2Cl)cc1C(=O)NN	inactive
COc1ccc(CNC(=O)C(C)n2nc(C)c3c(C)n(-c4ccccc4)nc3c2=O)c(OC)c1 (stereo not given)	inactive
COc1cccc(CNC(=O)COc2cc(O)c3c(c2)OC(C)(C)CC3=O)c1	inactive
COc1ccccc1-n1cnc2cc(C(=O)NCC3CCCO3)ccc21 (stereo not given)	inactive

SMILES	Potency
CC1(C)Cc2c(sc(NC(=O)C(=O)NCC3CCCO3)c2C(=O)O)CO1 (stereo not given)	inactive
O=C(NCCc1ccc(F)cc1)c1ccc(S(=O)(=O)N2CCCCC2)cc1	inactive
Cc1ccc(C2=NN(C(=O)COc3ncnc4ccccc34)C(c3ccco3)C2)cc1 (stereo not given)	inactive
CCOC(=O)N1CCN(Cc2nnc(-c3ccccc3Cl)o2)CC1	inactive
Cc1ccc(OCCNC(=O)CN2C(=O)NC3(CCCC3)C2=O)cc1	inactive
COc1ccc(CSc2nc(N3CCOCC3)c3c(c2C#N)CC(C)(C)OC3)cc1	0.92 µM (active)
Cn1c(=O)c2c(ncn2CCc2ccccc2)n(C)c1=O	inactive
NS(=O)(=O)c1ccc(NC(=O)COC(=O)c2c3c(nc4ccccc24)/C(=C\c2ccc4c(c2)OCO4)CCC3)cc1	20.6 µM (active)
COc1ccc2nc(Nc3nc4ccc(NC(C)=O)cc4s3)sc2c1	inactive
O=C(Nc1ccccc1-c1ccccc1)c1cccs1	inactive
COC(=O)c1noc(C)c1-c1ccnn1C(=O)c1ccc(Cl)cc1	inactive
CCCN1C2CCCC1CC(NC(=O)c1cccc(OC)c1)C2 (stereo not given)	inactive
COc1ccc(Nc2cc(=O)oc3ccccc23)cc1	4.61 µM (active)
CCCc1ccc(-c2c(C)sc(NC(=O)c3ccnn3C)c2C#N)cc1	18.4 µM (active)
O=C(CSc1nc2ccccc2c(=O)n1Cc1ccc(F)cc1)NCC1CCCO1 (stereo not given)	inactive
Cc1cccc(C(=O)N[C@H](C(=O)NCc2cccs2)C(C)C)c1	inactive
COc1ccc(C(=O)NCc2nnc(SCC(=O)NC3=NCCS3)n2C)cc1	inactive
Cc1ccc2c(c1)c1ncn(Cc3ccc(F)cc3)c(=O)c1n2C	inactive
Cc1cccc(NS(=O)(=O)c2ccc(C)c(C(=O)NCC(c3ccccc3)N(C)C)c2)c1 (stereo not given)	inactive
O=C(CSCC(=O)Nc1cccc([N+](=O)[O-])c1)Nc1ccccc1	inactive
NS(=O)(=O)c1cccc(NC(=O)CN2CCCc3ccccc32)c1	inactive
COc1ccc(S(=O)(=O)Nc2ccc3oc(C)c(C(C)=O)c3c2)cc1	2.59 µM (active)
COc1ccc(OC)c(C(C)NC(=S)Nc2ccc(S(=O)(=O)Nc3ncccn3)cc2)c1 (stereo not given)	inactive
Cc1ccc(N2C(=O)N3[C@@H]4c5ccccc5OC[C@@H]4[C@@H](c4ccccc4)[C@@]3(C)C2=O)cc1	inactive

SMILES	Potency
Cc1ccc(C2C3=C(Nc4[nH]n(-c5ccccc5)c(=O)c42)c2ccccc2C3=O)cc1 (stereo not given)	inactive
COCCn1c(SCC(=O)Nc2ccc3c(c2)CCC3)nc2ccccc2c1=O	inactive
Cc1c(NC(=O)CN(C)CC(=O)Nc2ccc(F)c(F)c2F)c(=O)n(-c2ccccc2)n1C	inactive
Cn1c(SCC(=O)N2CCCCC2)nc2c(c1=O)SCC2	inactive
O=C1CCN(Cc2ccccc2)CCN1[C@H](CSc1ccccc1)c1ccccc1	inactive
CCCC(=O)Nc1nnc(-c2ccccc2)o1	inactive
COc1ccc(NC(=O)Cn2nnc(C(=O)NCCc3ccc(OC)c(OC)c3)c2N)cc1	inactive
Cc1cc(Br)ccc1NC(=O)c1sc2ncn(CC(=O)N3CCN(c4ccccn4)CC3)c(=O)c2c1C	inactive
CC1=C[C@H]2Cc3cc(C)cc(C)c3S(=O)(=O)[C@@H]2C=C1	16.4 µM (active)
O=S(=O)(NC1CCCCC1N1CCN(c2ccccc2F)CC1)c1ccccc1 (stereo not given)	inactive
CCOC(=O)N1CCN(C(=O)c2ccccc2SCC(=O)NCC2CCCCC2)CC1	inactive
CCc1cc2c(N3CCN(c4nnc(CC)s4)CC3)ncnc2s1	18.4 µM (active)
COc1cccc(OCC(O)CN2CCN(CCO)CC2)c1 (stereo not given)	inactive
CC(CCc1ccccc1)NC(=O)c1cnc(Cl)c(Cl)c1 (stereo not given)	inactive
COCCN(CCOC)C(=S)Nc1ccccc1Cl	inactive
Cc1cccc(OCC(=O)NC(=S)Nc2ccccc2N2CCOCC2)c1	inactive
Cc1nnc(SCC(=O)N/N=C/c2cn(-c3ccccc3)nc2-c2ccc(F)cc2)n1-c1ccccc1	inactive
Cc1ccc(N(CC(=O)Nc2cccc(N(C)S(C)(=O)=O)c2)S(C)(=O)=O)cc1	6.51 µM (active)
Cc1nn(Cc2ccc(Cl)c(Cl)c2)c(C)c1NC(=O)c1cc(C2CC2)on1	16.4 µM (active)
O=C(COc1ccc(S(=O)(=O)N2CCCCC2)cc1)NCc1ccccn1	inactive
COC(=O)c1cccc(C(=O)N2CCC(CCC(=O)NCc3ccc(F)cc3)CC2)c1	inactive
Cc1ccc(C)c(C(=O)COC(=O)Cn2[nH]c(=O)c3ccccc3c2=O)c1	inactive
CCC(C)[C@H](NC(=O)N1CCn2c1nc1ccccc12)C(=O)NCc1ccc(OC)cc1 (stereo not given in full)	inactive
CCc1[nH]nc(C(=O)N2CCCC(CO)(Cc3ccc(F)cc3F)C2)c1C (stereo not given)	inactive

SMILES	Potency
CCOC(=O)C1CCN(Cc2ccc(-c3ccccc3)cc2)CC1	inactive
CC1=NN(Cc2ccccc2)C(=O)/C1=C/c1ccc(N(C)C)cc1	inactive
COc1ccccc1N1CCN(S(=O)(=O)CCNC(=O)c2ccc(OC(C)C)cc2)CC1	13 µM (active)
COC(=O)[C@]1(S(=O)(=O)c2ccccc2)C[C@@H]2ON=C(c3ccc(OC)cc3)[C@@H]2C1	inactive
CC[C@]1(c2ccccc2OC)C(=O)N(C(=O)OC)N1C(=O)OC	inactive
Cc1ccc(F)cc1NC(=O)CSCc1c(C)noc1C	inactive
COc1ccccc1N1CCN(C(=O)c2ccc(S(=O)(=O)N3CCCCC3)cc2)CC1	inactive
CC(C)C(NC(=O)c1c(F)cccc1F)C(=O)NCc1ccncc1 (stereo not given)	inactive
CCN(CC)S(=O)(=O)c1ccc(N(C)Cc2ccc(C(F)(F)F)cc2)nc1	inactive
Cc1ccccc1C(=O)N1CCN(c2ccc(NC(=O)c3cccs3)cc2)CC1	9.2 µM (active)
CCn1nc(C)c(CNC(=O)C2CCC(=O)N(Cc3cccc(F)c3)C2)c1C (stereo not given)	inactive
Cc1cccc(OCC(=O)Nc2ccc(NC(=O)c3ccco3)c(C)c2)c1	inactive
CC(Sc1nn(-c2ccc(Cl)cc2)c(=S)s1)C(=O)NCC1CCCO1 (stereo not given)	inactive
CCOC(=O)c1cccc(NC(=O)C2CCN(c3ncnc4c3nc3n4CCCCC3)CC2)c1	0.461 µM (active)
COc1cc(NC(=O)c2[nH]cnc2C(N)=O)cc(C(=O)Nc2cccc(C(F)(F)F)c2)c1	5.8 µM (active)
O=C1C(Cc2ccc(O)cc2)NC(=S)N1Cc1ccccc1 (stereo not given)	inactive
COc1ccc(CCNc2ncnc3nc[nH]c23)cc1OC	14.6 µM (active)
CCOc1ccc(-n2c(SCC(=O)OC)nc3sc4c(c3c2=O)CCN(C)C4)cc1	inactive
COc1ccc(-c2nn(-c3ccccc3)cc2C(=O)Nc2nccs2)cc1OC	3.26 µM (active)
CC(Oc1ccccc1)C(=O)Nc1oc(-c2ccco2)c(-c2ccco2)c1C#N (stereo not given)	inactive
COc1cccc(CN(C)C(=O)CC23CC4CC(CC(C4)C2)C3)c1OC	inactive
COc1ccccc1N(CCOc1ccccc1)S(=O)(=O)c1ccccc1	inactive
Cn1c(=O)c2c(nc(NCCNC(=O)c3ccco3)n2Cc2ccccc2F)n(C)c1=O	inactive
